Laboratory results: PubChem BioAssay AID1159580 (chemical genetic matrix, 2015)
Among all 5,500 compounds or so, about 2,000 (36%) were called active. Not shown: some 18% with an inconclusive outcome. Cut-off read from the data, not from the text of the source: active = normalized growth mostly below about 0.91 (no sharp cut-off); inconclusive = no clear call, values can overlap the other calls; inactive = mostly above about 0.92. The list shows a part of the results.

Experiment: chemical genetic growth profiling, strain panel (AID 1159580);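 note: tested at 20 µM; growth read once vehicle control cultures reached saturation at 30 °C; 1 = growth at the plate median or of vehicle wells; lower values mean less growth of the strain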
Details: growth OD

Measured: normalized growth

CN[C@@H]1[C@@H](O[C@H]2O[C@H](CO)[C@@H](N)[C@H](O)[C@H]2O)O[C@H]2C[C@@H](N)[C@H](O[C@H]3[C@H](O)[C@@H](O)[C@H](N)C[C@@H]3N)O[C@@H]2[C@@H]1O
inactive: S. cerevisiae deletion strains, locus YKL009W, strain mrt4, active compounds read low 0.996 | S. cerevisiae deletion strains, locus YKL068W, active compounds read low 1.01 | S. cerevisiae deletion strains, locus YKL085W, strain MDH1 (second series), active compounds read low 0.982 | S. cerevisiae deletion strains, locus YKL085W, strain MDH1, active compounds read low 0.982 | S. cerevisiae deletion strains, locus YKL160W, strain elf1, active compounds read low 1.01 | S. cerevisiae deletion strains, locus YKL190W, strain CNB1, active compounds read low 1 | S. cerevisiae deletion strains, locus YKR001C, strain vps1, active compounds read low 0.989 | S. cerevisiae deletion strains, locus YKR026C, strain gcn3, active compounds read low 1 | S. cerevisiae deletion strains, locus YKR091W, strain srl3, active compounds read low 1 | S. cerevisiae deletion strains, locus YLL001W, strain dnm1, active compounds read low 1.02 | S. cerevisiae deletion strains, locus YLL026W, active compounds read low 1.01 | S. cerevisiae deletion strains, locus YLL041C, strain sdh2, active compounds read low 0.997 | S. cerevisiae deletion strains, locus YLR027C, strain aat2, active compounds read low 1.01 | S. cerevisiae deletion strains, locus YLR039C, strain RIC1, active compounds read low 1.07 | S. cerevisiae deletion strains, locus YLR058C, strain SHM2, active compounds read low 1.01 | S. cerevisiae deletion strains, locus YLR102C, strain apc9, active compounds read low 1.01 | S. cerevisiae deletion strains, locus YLR113W, strain HOG1, active compounds read low 0.939 | S. cerevisiae deletion strains, locus YLR221C, strain rsa3, active compounds read low 1 | S. cerevisiae deletion strains, locus YLR258W, strain gsy2, active compounds read low 1 | S. cerevisiae deletion strains, locus YLR262C, strain YPT6 (second series), active compounds read low 1 | S. cerevisiae deletion strains, locus YLR262C, strain YPT6, active compounds read low 1.05 | S. cerevisiae deletion strains, locus YLR268W, strain sec22, active compounds read low 0.981 | S. cerevisiae deletion strains, locus YLR320W, strain mms22, active compounds read low 0.991 | S. cerevisiae deletion strains, locus YLR330W, strain CHS5, active compounds read low 1.01 | S. cerevisiae deletion strains, locus YLR342W, strain FKS1 (second series), active compounds read low 1.07 | S. cerevisiae deletion strains, locus YLR342W, strain FKS1, active compounds read low 1.02 | S. cerevisiae deletion strains, locus YLR357W, strain rsc2, active compounds read low 0.996 | S. cerevisiae deletion strains, locus YLR370C, strain arc18, active compounds read low 1.01 | S. cerevisiae deletion strains, locus YLR371W, strain rom2, active compounds read low 1.01 | S. cerevisiae deletion strains, locus YLR384C, strain iki3, active compounds read low 1 | S. cerevisiae deletion strains, locus YLR418C, strain cdc73, active compounds read low 0.99 | S. cerevisiae deletion strains, locus YML016C, strain PPZ1, active compounds read low 1 | S. cerevisiae deletion strains, locus YML032C, strain rad52, active compounds read low 1.01 | S. cerevisiae deletion strains, locus YML120C, strain ndi1, active compounds read low 1 | S. cerevisiae deletion strains, locus YML124C, strain tub3, active compounds read low 0.995 | S. cerevisiae deletion strains, locus YMR058W, strain fet3, active compounds read low 1.02 | S. cerevisiae deletion strains, locus YMR078C, strain ctf18, active compounds read low 1.02 | S. cerevisiae deletion strains, locus YMR125W, strain sto1, active compounds read low 0.988 | S. cerevisiae deletion strains, locus YMR129W, active compounds read low 0.986 | S. cerevisiae deletion strains, locus YMR205C, strain PFK2, active compounds read low 1.02 | S. cerevisiae deletion strains, locus YMR223W, strain ubp8, active compounds read low 0.913 | S. cerevisiae deletion strains, locus YMR231W, strain pep5, active compounds read low 1.01 | S. cerevisiae deletion strains, locus YMR263W, strain SAP30, active compounds read low 0.991 | S. cerevisiae deletion strains, locus YMR307W, strain GAS1, active compounds read low 1.03 | S. cerevisiae deletion strains, locus YNL067W, strain RPL9B, active compounds read low 0.988 | S. cerevisiae deletion strains, locus YNL071W, strain lat1, active compounds read low 0.995 | S. cerevisiae deletion strains, locus YNL128W, strain TEP1, active compounds read low 1.03 | S. cerevisiae deletion strains, locus YNL153C, strain GIM3, active compounds read low 0.98 | S. cerevisiae deletion strains, locus YNL183C, strain NPR1, active compounds read low 0.916 | S. cerevisiae deletion strains, locus YNL209W, strain ssb2, active compounds read low 0.996 | S. cerevisiae deletion strains, locus YNL233W, strain BNI4, active compounds read low 1 | S. cerevisiae deletion strains, locus YNL248C, strain rpa49, active compounds read low 0.999 | S. cerevisiae deletion strains, locus YNL250W, strain rad50, active compounds read low 1.01 | S. cerevisiae deletion strains, locus YNL271C, strain bni1, active compounds read low 0.997 | S. cerevisiae deletion strains, locus YNL298W, strain CLA4, active compounds read low 1.01 | S. cerevisiae deletion strains, locus YNL307C, strain MCK1, active compounds read low 1.02 | S. cerevisiae deletion strains, locus YNL322C, strain KRE1 (second series), active compounds read low 1 | S. cerevisiae deletion strains, locus YNL322C, strain KRE1, active compounds read low 1.01 | S. cerevisiae deletion strains, locus YNR049C, strain mso1, active compounds read low 0.999 | S. cerevisiae deletion strains, locus YNR052C, strain pop2, active compounds read low 0.996 | S. cerevisiae deletion strains, locus YOL006C, strain TOP1, active compounds read low 1 | S. cerevisiae deletion strains, locus YOL012C, strain htz1 0.612 | S. cerevisiae deletion strains, locus YOL147C, strain pex11, active compounds read low 1 | S. cerevisiae deletion strains, locus YOR001W, strain rrp6, active compounds read low 1 | S. cerevisiae deletion strains, locus YOR061W, strain CKA2, active compounds read low 1.01 | S. cerevisiae deletion strains, locus YOR069W, strain VPS5, active compounds read low 1 | S. cerevisiae deletion strains, locus YOR070C, strain gyp1, active compounds read low 1 | S. cerevisiae deletion strains, locus YOR080W, strain dia2, active compounds read low 1.01 | S. cerevisiae deletion strains, locus YOR083W, strain WHI5, active compounds read low 1.01 | S. cerevisiae deletion strains, locus YOR106W, strain vam3, active compounds read low 1.01 | S. cerevisiae deletion strains, locus YOR136W, strain idh2, active compounds read low 1.01 | S. cerevisiae deletion strains, locus YOR144C, strain elg1, active compounds read low 1 | S. cerevisiae deletion strains, locus YOR184W, strain ser1, active compounds read low 1.03 | S. cerevisiae deletion strains, locus YOR231W, strain MKK1, active compounds read low 0.951 | S. cerevisiae deletion strains, locus YOR265W, strain rbl2, active compounds read low 1.01 | S. cerevisiae deletion strains, locus YOR270C, strain vph1, active compounds read low 1.2 | S. cerevisiae deletion strains, locus YOR290C, strain snf2, active compounds read low 0.991 | S. cerevisiae deletion strains, locus YOR316C, strain cot1, active compounds read low 1.01 | S. cerevisiae deletion strains, locus YPL051W, strain arl3, active compounds read low 1.02 | S. cerevisiae deletion strains, locus YPL055C, strain LGE1, active compounds read low 0.984 | S. cerevisiae deletion strains, locus YPL078C, strain atp4, active compounds read low 1.03 | S. cerevisiae deletion strains, locus YPL106C, strain sse1, active compounds read low 0.975 | S. cerevisiae deletion strains, locus YPL240C, strain hsp82, active compounds read low 0.995 | S. cerevisiae deletion strains, locus YPL241C, strain CIN2, active compounds read low 1 | S. cerevisiae deletion strains, locus YPL256C, strain CLN2, active compounds read low 1.02 | S. cerevisiae deletion strains, locus YPR119W, strain clb2, active compounds read low 1.01 | S. cerevisiae deletion strains, locus YPR141C, strain kar3, active compounds read low 1 | S. cerevisiae deletion strains, locus YPR163C, strain tif3, active compounds read low 1 | S. cerevisiae deletion strains, locus YPR167C, strain met16, active compounds read low 0.991 | S. cerevisiae deletion strains, strain wtn01, active compounds read low 0.988 | S. cerevisiae strains, strain wild type, active compounds read low 1.02
